Measured values as given in PubChem BioAssay AID1224921 (Broad Institute, 2016).
The whole screen tested about 1,400 compounds, of which about 350 (25%) were called active. About 2% were inconclusive and are not listed. How the calls were made is not given here. Not all results are given here. Potency and affinity values are given separately.

test: C. difficile growth inhibition, confirmation, 4-point retest (AID 1224921); conditions: Clostridioides difficile clinical isolate growth, OD600, 24 h, active compounds read low; at 30 µM unless noted;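 further: plate controls were DMSO wells for no effect and levofloxacin 16 µg/mL wells for full effect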

Max activity, inactive:
COc1ccccc1C#Cc1ccc([C@@H]2[C@@H](C#N)N(C(=O)C3CCCCC3)[C@H]2CO)cc1 30.9%, N#C[C@@H]1[C@@H](c2ccc(C#Cc3cccc(F)c3)cc2)[C@H](CO)N1C(=O)C1CCC1 24.5% [at 0.5 µM], COc1cccc(C#Cc2ccc([C@@H]3[C@@H](C#N)N(C(=O)C4CCCCC4)[C@H]3CO)cc2)c1 32.5%, COc1ccccc1C#Cc1ccc([C@@H]2[C@@H](CO)N(C(=O)C3CCCCC3)[C@H]2C#N)cc1 12.6% [at 1.95 µM], COc1ccccc1C#Cc1ccc([C@H]2[C@@H](C#N)N(C(=O)C3CCC3)[C@H]2CO)cc1 29.5% [at 8 µM], N#C[C@H]1[C@@H](c2ccc(C#Cc3ccccc3F)cc2)[C@@H](CO)N1C(=O)C1CCC1 -4.04%, COc1ccccc1C#Cc1ccc([C@H]2[C@@H](CO)N(C(=O)C3CC3)[C@H]2C#N)cc1 12.6%, COc1cccc(C#Cc2ccc([C@H]3[C@@H](CO)N(C(=O)C4CCC4)[C@H]3C#N)cc2)c1 29% [at 8 µM], C[C@H](C(=O)N(C)C[C@@H]1OCc2ccccc2-c2ccccc2C(=O)N([C@H](C)CO)C[C@H]1C)c1ccccc1 -11.2% [at 1.95 µM], CCCC(=O)Nc1ccc2c(c1)C(=O)N(C)C[C@@H](OC)[C@H](C)CN(Cc1ccccc1)[C@@H](C)CO2 26.7%, O=C(C[C@H]1CC[C@H](NC(=O)C2CCOCC2)[C@@H](CO)O1)Nc1nccs1 -4.31% [at 1.95 µM], C[C@H]1CN([C@@H](C)CO)S(=O)(=O)c2ccc(C#Cc3ccc(F)cc3)cc2O[C@@H]1CN(C)S(C)(=O)=O -17.5% [at 1.95 µM], CCCC#Cc1ccc2c(c1)O[C@H](CN(C)Cc1ccncc1)[C@H](C)CN([C@@H](C)CO)S2(=O)=O -13.4% [at 8 µM], CCCC(=O)Nc1ccc2c(c1)OC[C@@H](C)N(C(=O)c1ccccc1F)C[C@@H](C)[C@H](OC)CN(C)C2=O -11% [at 1.95 µM], CO[C@@H]1CN(C)C(=O)c2cc(NC(=O)c3cccc(F)c3)ccc2OC[C@@H](C)N(C(C)=O)C[C@@H]1C 7.72%, C[C@@H]1CN([C@H](C)CO)C(=O)c2ccccc2-c2ccccc2CO[C@H]1CN(C)S(=O)(=O)c1ccc(Cl)cc1 34.1%, CCCN1C[C@H](C)[C@H](OC)CN(C)C(=O)c2cc(NC(=O)Nc3cccc(OC)c3)ccc2OC[C@@H]1C 17.5% [at 35 µM], C[C@H](CO)N1C[C@H](C)[C@H](CN(C)Cc2ccccc2)Oc2c(NS(C)(=O)=O)cccc2C1=O 24.8%, C[C@H]1CN([C@@H](C)CO)C(=O)c2cccc(NS(=O)(=O)c3ccccc3)c2O[C@H]1CN(C)Cc1ccc(Cl)c(Cl)c1 33.4%, C[C@@H]1CN([C@@H](C)CO)C(=O)c2cc(NC(=O)Nc3ccc(C(F)(F)F)cc3)ccc2O[C@@H]1CN(C)Cc1ccc(Oc2ccccc2)cc1 30.2%, C[C@@H]1CN([C@@H](C)CO)C(=O)c2cccc(NS(C)(=O)=O)c2O[C@@H]1CN(C)Cc1ccccc1 -11.2% [at 8 µM], C[C@@H]1CN([C@@H](C)CO)C(=O)c2cccc(NS(C)(=O)=O)c2O[C@H]1CN(C)Cc1ccccc1 16.6%, O=C(C[C@H]1C=C[C@H](NC(=O)c2ccncc2)[C@@H](CO)O1)Nc1ccc(-c2ccccc2)cc1 -5.7% [at 0.5 µM], COc1ccc(COC[C@@]23Oc4ccccc4[C@@H](NC(=S)N2C)[C@H]3CO[Si](C)(C)C(C)(C)C)cc1 23.7%, O=C(C[C@H]1C[C@H]2c3cc(NC(=O)Nc4ccccc4)ccc3O[C@H]2[C@@H](CO)O1)NC1CCCC1 -20.3% [at 1.95 µM], C[C@H]1CN([C@@H](C)CO)S(=O)(=O)c2ccc(C3=CCCCC3)cc2O[C@@H]1CN(C)Cc1cccnc1 31.2%, COc1cccc(NC(=O)N(C)C[C@H]2Oc3cc(C#CC4(O)CCCC4)ccc3S(=O)(=O)N([C@@H](C)CO)C[C@H]2C)c1 -5.35% [at 0.5 µM], CO[C@H]1CN(C)C(=O)c2ccc(NC(=O)c3ccccc3F)cc2OC[C@@H](C)N(CC2CC2)C[C@@H]1C -8.61% [at 0.5 µM], COc1ccc(CN(C)C[C@@H]2OCCCC[C@H](C)Oc3ccc(NC(=O)Nc4cccc5ccccc45)cc3C(=O)N([C@@H](C)CO)C[C@H]2C)cc1 25.5%, COc1ccc(CN(C)C[C@@H]2OCCCC[C@@H](C)Oc3ccc(NC(=O)Nc4cccc5ccccc45)cc3C(=O)N([C@H](C)CO)C[C@H]2C)cc1 17.7% [at 1.95 µM], C[C@@H]1CN([C@@H](C)CO)C(=O)c2cc(NC(=O)Nc3cccc4ccccc34)ccc2O[C@@H](C)CCCCO[C@H]1CN(C)Cc1ccccc1 42%, COc1ccc(CN(C)C[C@@H]2OCCCC[C@@H](C)Oc3ccc(NC(=O)Nc4cccc5ccccc45)cc3C(=O)N([C@@H](C)CO)C[C@H]2C)cc1 29.5% [at 8 µM], CC(C)(C)[S@@](=O)N1Cc2cc(C(=O)NCc3ccc4c(c3)OCO4)nc(-c3cccc(-c4cccnc4)c3)c2[C@H]1CCO 31.3% [at 35 µM], O=C(C[C@@H]1C=C[C@H](NC(=O)c2cccnc2)[C@H](CO)O1)NCc1ccc(Cl)c(Cl)c1 -13.7% [at 1.95 µM], Cc1ccc(-c2ccc3c(c2)O[C@@H](CN(C)Cc2cccnc2)[C@H](C)CN([C@@H](C)CO)S3(=O)=O)cc1 41.8%, C[C@H](NC(=O)C[C@@H]1CC[C@@H]2[C@H](COC[C@H](O)CN2C(=O)Nc2cc(Cl)cc(Cl)c2)O1)c1ccccc1 24.8% [at 8 µM], C[C@H](NC(=O)C[C@@H]1CC[C@@H]2[C@H](COC[C@@H](O)CN2C(=O)Nc2cc(Cl)cc(Cl)c2)O1)c1ccccc1 14% [at 1.95 µM], C[C@@H]1CN([C@@H](C)CO)S(=O)(=O)c2ccc(C#CCN(C)C)cc2O[C@H]1CN(C)C(=O)c1ccccc1F 7.9%, N#C[C@@H]1[C@@H](c2ccc(/C=C/c3ccccc3)cc2)[C@@H](CO)N1C(=O)C1CCC1 38.2% [at 35 µM], COc1ccc(C(=O)Nc2ccc3c(c2)OC[C@H](C)N(C(C)=O)C[C@@H](C)[C@H](OC)CN(C)C3=O)cc1 -10.5%, C[C@H](CO)N1C[C@H](C)[C@@H](CN(C)S(C)(=O)=O)OCCCC[C@H](C)Oc2ccc(NC(=O)Nc3cccc4ccccc34)cc2C1=O 7.82%, COc1ccc(-c2ccc([C@H]3[C@@H](C#N)N(C(=O)C4CCCC4)[C@@H]3CO)cc2)cc1 25.1% [at 35 µM], CCCC(=O)Nc1ccc2c(c1)C(=O)N(C)C[C@@H](OC)[C@H](C)CN(CC1CCOCC1)[C@@H](C)CO2 -8.25%, C[C@@H]1CN([C@H](C)CO)S(=O)(=O)c2ccc(C#CC3CC3)cc2O[C@H]1CN(C)Cc1ccncc1 29.7% [at 8 µM], O=C(C[C@@H]1CC[C@H](NC(=O)CCN2CCCCC2)[C@@H](CO)O1)Nc1nccs1 -9.66% [at 1.95 µM], C[C@@H]1CCCCO[C@H](CN(C)Cc2ccc(C(F)(F)F)cc2)[C@H](C)CN([C@@H](C)CO)C(=O)c2cc(NS(C)(=O)=O)ccc2O1 30.2%, O=C(C[C@H]1C=C[C@H](NC(=O)c2ccccn2)[C@@H](CO)O1)NCc1cc(F)cc(F)c1 -9.02% [at 8 µM], O=C(C[C@H]1C[C@H]2c3cc(NC(=O)Nc4ccc(C(F)(F)F)cc4)ccc3O[C@H]2[C@@H](CO)O1)NCc1ccc2c(c1)OCO2 -6.78% [at 1.95 µM], CO[C@@H]1CN(C)C(=O)c2cc(NS(=O)(=O)c3cn(C)cn3)ccc2OC[C@@H](C)N(Cc2cccc(C(F)(F)F)c2)C[C@H]1C 28.5%, Cc1noc(C)c1NC(=O)N[C@@H]1CC[C@H](CC(=O)Nc2ccc(-c3ccccc3)cc2)O[C@H]1CO 26.4%, O=C(Nc1ccc(F)cc1)Nc1ccc2c(c1)[C@H]1C[C@@H](CC(=O)N3CCCCC3)O[C@H](CO)[C@H]1O2 -19.5% [at 2.1 µM], CCCN1C[C@@H](C)[C@@H](OC)CN(C)C(=O)c2cc(NC(=O)c3cccc(OC)c3)ccc2OC[C@H]1C -8.56% [at 0.5 µM], CC(C)CC#Cc1ccc2c(c1)O[C@H](CN(C)CC1CC1)[C@H](C)CN([C@H](C)CO)S2(=O)=O 6.75%, COCC(=O)Nc1ccc2c(c1)OC[C@H](C)N(Cc1cncnc1)C[C@@H](C)[C@H](OC)CN(C)C2=O -11.5%, COc1ccc(CNC(=O)N(C)C[C@H]2OCc3ccccc3-c3c(n(C)c4ccccc34)C(=O)N([C@@H](C)CO)C[C@@H]2C)cc1 30.4%, C[C@H]1CN([C@@H](C)CO)C(=O)CCCn2nncc2CO[C@H]1CN(C)S(=O)(=O)c1ccc(Oc2ccccc2)cc1 10.4%, C[C@@H]1CN([C@H](C)CO)C(=O)c2cc(NC(=O)Cc3ccccc3)ccc2O[C@@H]1CN(C)C(=O)Nc1ccccc1 -4.25%, C[C@H](CO)N1C[C@H](C)[C@H](CN(C)C(=O)Nc2ccccc2)Oc2ccc(NC(=O)Cc3ccccc3)cc2C1=O -7.38%, C[C@H]1CN([C@@H](C)CO)C(=O)c2cc(NC(=O)Cc3ccccc3)ccc2O[C@H]1CN(C)C(=O)Nc1ccccc1 -15.5%, C[C@H](CO)N1C[C@H](C)[C@H](CN(C)C(=O)Nc2ccc(C(F)(F)F)cc2)Oc2ncc(C3=CCCC3)cc2C1=O 32.4%, C[C@@H]1CN([C@@H](C)CO)C(=O)c2cc(NC(=O)Cc3ccccc3)ccc2O[C@@H]1CN(C)C(=O)Nc1ccccc1 -11.4% [at 0.5 µM]
